In PMC7862700, “An all-to-all approach to the identification of sequence-specific readers for epigenetic DNA modifications on cytosine”:

Columns and labels:
Assay in all cases: DAPPL (digital affinity profiling via proximity ligation, sequencing); 10 mM Tris-HCl pH 7.5, 50 mM NaCl, 1 mM DTT, 4% glycerol, room temperature, 30 min; GST-TFs on glutathione beads, 16-mer random dsDNA library, 0.1% formaldehyde crosslink after washing; high values mean tight binding
Conditions in all cases: protein: recombinant; tags: N-terminal GST; dsDNA, one strand shown
[1] = molecular target: T1, ERF (Homo sapiens, UniProt P50548 1-548)
T1 sequence: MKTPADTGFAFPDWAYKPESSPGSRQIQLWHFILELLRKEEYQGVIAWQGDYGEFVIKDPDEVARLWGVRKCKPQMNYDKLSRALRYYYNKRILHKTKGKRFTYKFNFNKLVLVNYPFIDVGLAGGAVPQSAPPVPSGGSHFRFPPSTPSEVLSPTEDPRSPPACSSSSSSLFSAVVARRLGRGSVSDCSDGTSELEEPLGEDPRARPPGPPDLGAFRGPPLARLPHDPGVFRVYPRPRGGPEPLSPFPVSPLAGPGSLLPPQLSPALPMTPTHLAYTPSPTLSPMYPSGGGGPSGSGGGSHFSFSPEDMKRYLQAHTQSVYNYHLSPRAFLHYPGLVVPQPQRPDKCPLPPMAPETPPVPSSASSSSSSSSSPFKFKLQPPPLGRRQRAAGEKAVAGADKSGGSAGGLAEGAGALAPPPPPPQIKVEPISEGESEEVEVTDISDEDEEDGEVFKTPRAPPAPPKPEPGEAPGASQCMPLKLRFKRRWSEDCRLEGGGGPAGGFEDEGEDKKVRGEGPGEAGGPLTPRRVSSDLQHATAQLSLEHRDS
How it was run: (§1)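 Sequencing on an Illumina NextSeq500 followed washing, crosslinking with 0.1% formaldehyde, proximity ligation (BsaI/T4 ligase, 1 h, 37 °C) and PCR amplification of pools that had been incubated for 30 min at room temperature with 200 nmole of a random double-stranded 16-mer DNA library in Tris/NaCl/DTT/glycerol buffer. Each pool held DNA-barcoded human transcription factors, expressed in yeast as GST fusions and captured on glutathione beads, plus a tag-only sample. Binding signal is a hexamer's read frequency for a factor divided by its frequency in the tag-only sample.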

[2] = molecular target: T2, ETV3L (Homo sapiens, UniProt Q6ZN32 1-361)
T2 sequence: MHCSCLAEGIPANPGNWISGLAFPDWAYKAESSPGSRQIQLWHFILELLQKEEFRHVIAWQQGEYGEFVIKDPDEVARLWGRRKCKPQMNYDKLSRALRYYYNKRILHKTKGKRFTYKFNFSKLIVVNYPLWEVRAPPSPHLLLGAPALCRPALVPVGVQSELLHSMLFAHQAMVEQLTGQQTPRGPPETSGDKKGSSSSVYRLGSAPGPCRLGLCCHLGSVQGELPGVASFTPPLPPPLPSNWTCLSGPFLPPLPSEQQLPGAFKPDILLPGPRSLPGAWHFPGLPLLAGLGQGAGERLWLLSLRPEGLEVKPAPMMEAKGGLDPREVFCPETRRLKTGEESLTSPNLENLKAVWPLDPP
How it was run: as §1

[3] = molecular target: T3, ETS2 (Homo sapiens, UniProt P15036 1-469)
T3 sequence: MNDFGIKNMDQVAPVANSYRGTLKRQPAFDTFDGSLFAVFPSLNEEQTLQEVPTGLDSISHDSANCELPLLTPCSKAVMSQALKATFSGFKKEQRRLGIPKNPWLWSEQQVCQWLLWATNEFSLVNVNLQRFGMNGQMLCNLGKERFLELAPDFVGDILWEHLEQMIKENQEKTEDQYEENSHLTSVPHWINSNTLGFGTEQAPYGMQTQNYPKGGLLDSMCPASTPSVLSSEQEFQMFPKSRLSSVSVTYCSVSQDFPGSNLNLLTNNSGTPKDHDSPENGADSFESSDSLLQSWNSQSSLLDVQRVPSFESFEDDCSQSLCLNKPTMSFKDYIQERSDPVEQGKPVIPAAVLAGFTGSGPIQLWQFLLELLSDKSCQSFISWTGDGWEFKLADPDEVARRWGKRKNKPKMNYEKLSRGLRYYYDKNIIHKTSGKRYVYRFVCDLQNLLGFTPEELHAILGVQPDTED
How it was run: as §1

[4] = molecular target: T4, SPDEF (Homo sapiens, UniProt O95238 1-335)
T4 sequence: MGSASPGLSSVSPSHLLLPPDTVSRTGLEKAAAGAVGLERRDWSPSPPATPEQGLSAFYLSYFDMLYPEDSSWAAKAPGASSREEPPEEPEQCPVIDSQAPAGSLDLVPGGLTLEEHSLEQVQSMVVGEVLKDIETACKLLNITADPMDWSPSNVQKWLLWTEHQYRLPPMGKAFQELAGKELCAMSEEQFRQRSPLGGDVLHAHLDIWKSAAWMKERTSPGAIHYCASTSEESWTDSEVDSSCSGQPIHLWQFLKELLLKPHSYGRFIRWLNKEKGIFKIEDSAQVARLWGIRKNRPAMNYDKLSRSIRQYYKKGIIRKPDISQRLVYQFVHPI
How it was run: as §1

[5] = molecular target: T5, ETV7 (Homo sapiens, UniProt Q9Y603 1-341)
T5 sequence: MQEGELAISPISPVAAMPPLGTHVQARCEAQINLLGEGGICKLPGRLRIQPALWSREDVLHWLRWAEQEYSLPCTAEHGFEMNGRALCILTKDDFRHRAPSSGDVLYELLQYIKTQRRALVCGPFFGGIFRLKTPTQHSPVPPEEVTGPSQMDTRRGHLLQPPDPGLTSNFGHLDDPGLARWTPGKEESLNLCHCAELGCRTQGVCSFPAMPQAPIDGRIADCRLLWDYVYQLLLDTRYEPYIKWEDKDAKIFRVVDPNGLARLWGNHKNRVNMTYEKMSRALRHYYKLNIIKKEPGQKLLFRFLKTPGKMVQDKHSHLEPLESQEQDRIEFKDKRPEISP
How it was run: as §1

[6] = molecular target: T6, ELF5 (Homo sapiens, UniProt Q9UKW6-2 1-255)
T6 sequence: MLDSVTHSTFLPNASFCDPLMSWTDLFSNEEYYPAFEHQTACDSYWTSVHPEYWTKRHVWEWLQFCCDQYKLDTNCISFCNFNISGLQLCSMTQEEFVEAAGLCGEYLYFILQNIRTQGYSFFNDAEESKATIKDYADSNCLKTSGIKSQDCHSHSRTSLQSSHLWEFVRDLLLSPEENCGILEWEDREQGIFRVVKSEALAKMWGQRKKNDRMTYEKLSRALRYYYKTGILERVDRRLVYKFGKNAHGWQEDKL
How it was run: as §1

[7] = molecular target: T7, ETV3 (Homo sapiens, UniProt P41162-2 1-143)
T7 sequence: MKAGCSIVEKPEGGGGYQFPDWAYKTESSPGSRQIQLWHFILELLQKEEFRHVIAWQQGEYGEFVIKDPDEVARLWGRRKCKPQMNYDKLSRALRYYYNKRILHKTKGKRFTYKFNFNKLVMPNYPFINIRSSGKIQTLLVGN
How it was run: as §1

[8] = molecular target: ETV6 (Homo sapiens, UniProt P41212 1-452)
Sequence of ETV6 (P41212 whole entry): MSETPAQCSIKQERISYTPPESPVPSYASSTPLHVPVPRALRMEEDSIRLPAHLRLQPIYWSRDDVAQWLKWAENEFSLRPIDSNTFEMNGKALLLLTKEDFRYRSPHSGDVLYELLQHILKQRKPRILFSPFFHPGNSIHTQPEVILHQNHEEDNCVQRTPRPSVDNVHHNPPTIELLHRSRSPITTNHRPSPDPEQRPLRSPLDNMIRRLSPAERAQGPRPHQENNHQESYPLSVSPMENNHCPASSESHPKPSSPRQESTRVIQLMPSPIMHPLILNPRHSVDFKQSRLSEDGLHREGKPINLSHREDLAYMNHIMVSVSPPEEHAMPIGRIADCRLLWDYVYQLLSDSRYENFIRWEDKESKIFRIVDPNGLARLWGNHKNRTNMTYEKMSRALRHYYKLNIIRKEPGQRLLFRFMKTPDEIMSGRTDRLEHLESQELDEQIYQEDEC
How it was run: as §1

Sequence	binding signal [1]	binding signal [2]	binding signal [3]	binding signal [4]	binding signal [5]	binding signal [6]	binding signal [7]	binding signal [8]
TAATGG	1.17 fold enrichment (6-mer frequency, TF over GST control)	1.23 fold enrichment (6-mer frequency, TF over GST control)	1.28 fold enrichment (6-mer frequency, TF over GST control)	1.22 fold enrichment (6-mer frequency, TF over GST control)	1.2 fold enrichment (6-mer frequency, TF over GST control)	1.32 fold enrichment (6-mer frequency, TF over GST control)	1.28 fold enrichment (6-mer frequency, TF over GST control)	1.31 fold enrichment (6-mer frequency, TF over GST control)
ATACTG	1.14 fold enrichment (6-mer frequency, TF over GST control)	1.23 fold enrichment (6-mer frequency, TF over GST control)	1.1 fold enrichment (6-mer frequency, TF over GST control)	1.18 fold enrichment (6-mer frequency, TF over GST control)	1.09 fold enrichment (6-mer frequency, TF over GST control)	1.07 fold enrichment (6-mer frequency, TF over GST control)	1.12 fold enrichment (6-mer frequency, TF over GST control)	1.07 fold enrichment (6-mer frequency, TF over GST control)
CGACTA	1.31 fold enrichment (6-mer frequency, TF over GST control)	1.52 fold enrichment (6-mer frequency, TF over GST control)	1.38 fold enrichment (6-mer frequency, TF over GST control)	1.37 fold enrichment (6-mer frequency, TF over GST control)	1.31 fold enrichment (6-mer frequency, TF over GST control)	1.34 fold enrichment (6-mer frequency, TF over GST control)	1.21 fold enrichment (6-mer frequency, TF over GST control)	1.28 fold enrichment (6-mer frequency, TF over GST control)
TCCCGT	1.4 fold enrichment (6-mer frequency, TF over GST control)	1.29 fold enrichment (6-mer frequency, TF over GST control)	1.34 fold enrichment (6-mer frequency, TF over GST control)	1.44 fold enrichment (6-mer frequency, TF over GST control)	1.32 fold enrichment (6-mer frequency, TF over GST control)	1.6 fold enrichment (6-mer frequency, TF over GST control)	1.27 fold enrichment (6-mer frequency, TF over GST control)	1.3 fold enrichment (6-mer frequency, TF over GST control)
TACCGC	1.1 fold enrichment (6-mer frequency, TF over GST control)	1.14 fold enrichment (6-mer frequency, TF over GST control)	1.05 fold enrichment (6-mer frequency, TF over GST control)	1.17 fold enrichment (6-mer frequency, TF over GST control)	1.13 fold enrichment (6-mer frequency, TF over GST control)	1.08 fold enrichment (6-mer frequency, TF over GST control)	1.12 fold enrichment (6-mer frequency, TF over GST control)	1.04 fold enrichment (6-mer frequency, TF over GST control)
TTCGCA	1.46 fold enrichment (6-mer frequency, TF over GST control)	1.32 fold enrichment (6-mer frequency, TF over GST control)	1.18 fold enrichment (6-mer frequency, TF over GST control)	1.31 fold enrichment (6-mer frequency, TF over GST control)	1.26 fold enrichment (6-mer frequency, TF over GST control)	1.27 fold enrichment (6-mer frequency, TF over GST control)	1.34 fold enrichment (6-mer frequency, TF over GST control)	1.22 fold enrichment (6-mer frequency, TF over GST control)
CAAGTA	1.14 fold enrichment (6-mer frequency, TF over GST control)	1.09 fold enrichment (6-mer frequency, TF over GST control)	1.05 fold enrichment (6-mer frequency, TF over GST control)	1.08 fold enrichment (6-mer frequency, TF over GST control)	1.11 fold enrichment (6-mer frequency, TF over GST control)	1.06 fold enrichment (6-mer frequency, TF over GST control)	1.11 fold enrichment (6-mer frequency, TF over GST control)	1.14 fold enrichment (6-mer frequency, TF over GST control)
